Laboratory results taken from ChEMBL document CHEMBL3988442, “University of Dundee, Small-Polar-MMV Screening Library” (2021).
For some assays here: Measured potencies and affinities stand elsewhere.

Columns and labels:
Set-up in all cases: scale not given: direction of the effect not stated beside the values
[1] = target: Protein translocase subunit SecA (Escherichia coli (strain K12)) (UniProt P10408); assay: Assay to Identify E. coli SecA ATPase Inhibitors; assay type: functional; conditions: 30 µM
[2] = target: T1, Ubiquitin-activating enzyme e1, putative (Leishmania donovani (strain BPK282A1)) (UniProt E9BSI1); assay: Leishmania donovani Ubiquitin Activating Enzyme (LdE1); assay type: functional; conditions: 30 µM
T1 sequence (whole entry): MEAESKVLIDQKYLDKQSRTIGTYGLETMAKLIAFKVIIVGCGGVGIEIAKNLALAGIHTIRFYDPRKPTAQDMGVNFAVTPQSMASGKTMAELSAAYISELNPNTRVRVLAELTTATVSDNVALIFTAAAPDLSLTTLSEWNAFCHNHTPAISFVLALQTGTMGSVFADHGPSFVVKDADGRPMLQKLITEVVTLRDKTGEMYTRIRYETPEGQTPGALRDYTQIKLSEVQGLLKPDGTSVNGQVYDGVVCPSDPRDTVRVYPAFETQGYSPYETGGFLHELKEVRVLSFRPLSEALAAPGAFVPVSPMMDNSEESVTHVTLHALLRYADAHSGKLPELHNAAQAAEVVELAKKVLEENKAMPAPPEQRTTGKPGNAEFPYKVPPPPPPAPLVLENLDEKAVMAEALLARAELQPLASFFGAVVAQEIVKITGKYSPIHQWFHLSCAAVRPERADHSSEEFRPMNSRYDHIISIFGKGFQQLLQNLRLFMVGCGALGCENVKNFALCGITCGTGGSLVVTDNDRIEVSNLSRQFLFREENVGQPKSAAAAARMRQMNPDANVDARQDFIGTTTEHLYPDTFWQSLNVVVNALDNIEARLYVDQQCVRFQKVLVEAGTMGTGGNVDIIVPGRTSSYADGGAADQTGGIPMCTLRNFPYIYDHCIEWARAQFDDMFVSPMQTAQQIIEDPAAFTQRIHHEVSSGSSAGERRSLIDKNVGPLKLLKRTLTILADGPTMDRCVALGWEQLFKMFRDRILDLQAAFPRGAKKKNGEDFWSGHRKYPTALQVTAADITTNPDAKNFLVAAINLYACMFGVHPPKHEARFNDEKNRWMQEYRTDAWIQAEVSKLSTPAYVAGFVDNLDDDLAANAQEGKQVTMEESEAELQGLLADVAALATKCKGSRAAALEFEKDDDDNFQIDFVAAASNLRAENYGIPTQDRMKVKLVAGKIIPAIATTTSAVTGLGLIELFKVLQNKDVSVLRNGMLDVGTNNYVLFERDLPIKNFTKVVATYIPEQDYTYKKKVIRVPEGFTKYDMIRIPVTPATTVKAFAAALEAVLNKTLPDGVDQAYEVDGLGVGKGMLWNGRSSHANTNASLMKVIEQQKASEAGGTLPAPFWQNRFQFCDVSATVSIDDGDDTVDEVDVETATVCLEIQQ

[3] = target: AMP-activated protein kinase, AMPK (Homo sapiens) (UniProt P54646+O43741+P54619+Q9UGJ0+Q9Y478+Q13131+Q9UGI9); assay: AMP-dependent Kinase enzyme assay. An in vitro enzyme assay that detects ADP turnover that is directly proportional to AMPK activity. This uses naive AMPK that is activated during the assay with MK-8722; assay type: functional; conditions: 30 µM
[4] = target: Sialic acid-binding Ig-like lectin 9 (Homo sapiens) (UniProt Q9Y336); assay: Hs-Siglec9 ALPHAscreen SOP 20170721; conditions: 10 µM
Trypanosoma cruzi = assay: Trypanosoma cruzi phosphomannomutase and mannose-1-phosphate guanylyltransferase assay; assay type: functional; conditions: 10 µM
[5] = target: T2, Arginase-2, mitochondrial (Homo sapiens) (UniProt P78540); assay: in vitro enzyme assay to detect the production of urea directly proportional to the activity of Arginase II; assay type: functional; conditions: 33.3 µM; also: in the data most compounds retested in dose-response had high values
T2 sequence (whole entry): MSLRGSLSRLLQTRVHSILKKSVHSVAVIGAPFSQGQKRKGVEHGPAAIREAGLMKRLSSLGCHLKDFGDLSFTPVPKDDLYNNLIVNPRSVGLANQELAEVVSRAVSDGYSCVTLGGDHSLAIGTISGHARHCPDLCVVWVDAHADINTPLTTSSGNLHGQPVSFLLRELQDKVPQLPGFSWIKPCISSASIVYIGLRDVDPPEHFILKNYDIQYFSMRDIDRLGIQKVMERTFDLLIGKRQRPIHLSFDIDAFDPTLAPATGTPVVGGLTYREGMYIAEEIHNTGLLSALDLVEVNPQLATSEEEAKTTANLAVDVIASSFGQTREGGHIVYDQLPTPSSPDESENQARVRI

[6] = target: T3, Proteasome subunit beta (Trypanosoma cruzi) (UniProt O96673); assay: Trypanosoma cruzi proteasome chymotrypsin-like activity (TcProtChymo) assay.; also: in the data most compounds retested in dose-response had high values; assay type: functional; conditions: 9.37 µM
T3 sequence (whole entry): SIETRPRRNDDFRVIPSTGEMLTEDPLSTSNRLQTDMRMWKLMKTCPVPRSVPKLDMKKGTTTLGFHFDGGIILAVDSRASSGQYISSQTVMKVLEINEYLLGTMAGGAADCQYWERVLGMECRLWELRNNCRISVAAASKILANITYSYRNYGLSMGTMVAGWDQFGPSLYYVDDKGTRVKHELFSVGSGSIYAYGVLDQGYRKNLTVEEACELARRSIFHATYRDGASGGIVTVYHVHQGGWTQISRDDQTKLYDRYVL

Homo sapiens = species on record: Homo sapiens; assay: To identify inhibition of the IFN signalling (Jak-Stat) pathway via expression of an eGFP reporter gene under the control of an IFN-stimulated response element (ISRE) containing MxA promoter.; assay type: functional; conditions: 30 µM
[7] = target: T4, Tyrosyl-tRNA synthetase, putative (Trypanosoma cruzi (strain CL Brener)) (UniProt Q4DSP6); assay: Trypanosoma cruzi tyrosyl tRNA synthetase (TcYRS) _High Tyrosine SOP; assay type: functional; conditions: 30 µM; also: in the data most compounds retested in dose-response had high values
T4 sequence (whole entry): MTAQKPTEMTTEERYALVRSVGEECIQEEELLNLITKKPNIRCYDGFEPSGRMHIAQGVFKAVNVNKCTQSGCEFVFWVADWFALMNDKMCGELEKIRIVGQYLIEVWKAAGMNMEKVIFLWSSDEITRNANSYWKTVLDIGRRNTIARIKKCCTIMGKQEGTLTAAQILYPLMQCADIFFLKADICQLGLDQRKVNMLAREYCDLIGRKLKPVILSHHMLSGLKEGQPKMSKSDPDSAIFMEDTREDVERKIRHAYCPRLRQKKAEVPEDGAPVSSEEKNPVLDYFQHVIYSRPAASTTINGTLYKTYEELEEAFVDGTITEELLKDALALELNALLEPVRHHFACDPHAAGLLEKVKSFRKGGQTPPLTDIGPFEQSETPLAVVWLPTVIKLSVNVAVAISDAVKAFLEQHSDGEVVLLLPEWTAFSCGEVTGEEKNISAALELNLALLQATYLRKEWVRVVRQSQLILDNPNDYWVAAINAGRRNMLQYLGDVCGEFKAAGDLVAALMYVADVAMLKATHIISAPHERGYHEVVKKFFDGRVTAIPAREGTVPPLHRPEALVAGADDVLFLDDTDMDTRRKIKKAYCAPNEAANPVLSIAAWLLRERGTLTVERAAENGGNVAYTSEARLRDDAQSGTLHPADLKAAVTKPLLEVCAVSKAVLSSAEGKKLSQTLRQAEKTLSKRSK

[8] = target: T4, Tyrosyl-tRNA synthetase, putative (Trypanosoma cruzi (strain CL Brener)); assay: Trypanosoma cruzi tyrosyl tRNA synthetase (TcYRS) SOP; assay type: functional; conditions: 30 µM
[9] = target: Chromo domain-containing protein 1 (Saccharomyces cerevisiae (strain ATCC 204508 / S288c) (Baker's yeast)) (UniProt P32657); assay: ScCHD-1 Enzyme Inhibition Assay; assay type: functional; conditions: 30 µM; also: in the data most compounds retested in dose-response had high values
Chain of Chromo domain-containing protein 1 (Saccharomyces cerevisiae (strain ATCC 204508 / S288c) (Baker's yeast)) (P32657 whole entry, the tested form may be a part): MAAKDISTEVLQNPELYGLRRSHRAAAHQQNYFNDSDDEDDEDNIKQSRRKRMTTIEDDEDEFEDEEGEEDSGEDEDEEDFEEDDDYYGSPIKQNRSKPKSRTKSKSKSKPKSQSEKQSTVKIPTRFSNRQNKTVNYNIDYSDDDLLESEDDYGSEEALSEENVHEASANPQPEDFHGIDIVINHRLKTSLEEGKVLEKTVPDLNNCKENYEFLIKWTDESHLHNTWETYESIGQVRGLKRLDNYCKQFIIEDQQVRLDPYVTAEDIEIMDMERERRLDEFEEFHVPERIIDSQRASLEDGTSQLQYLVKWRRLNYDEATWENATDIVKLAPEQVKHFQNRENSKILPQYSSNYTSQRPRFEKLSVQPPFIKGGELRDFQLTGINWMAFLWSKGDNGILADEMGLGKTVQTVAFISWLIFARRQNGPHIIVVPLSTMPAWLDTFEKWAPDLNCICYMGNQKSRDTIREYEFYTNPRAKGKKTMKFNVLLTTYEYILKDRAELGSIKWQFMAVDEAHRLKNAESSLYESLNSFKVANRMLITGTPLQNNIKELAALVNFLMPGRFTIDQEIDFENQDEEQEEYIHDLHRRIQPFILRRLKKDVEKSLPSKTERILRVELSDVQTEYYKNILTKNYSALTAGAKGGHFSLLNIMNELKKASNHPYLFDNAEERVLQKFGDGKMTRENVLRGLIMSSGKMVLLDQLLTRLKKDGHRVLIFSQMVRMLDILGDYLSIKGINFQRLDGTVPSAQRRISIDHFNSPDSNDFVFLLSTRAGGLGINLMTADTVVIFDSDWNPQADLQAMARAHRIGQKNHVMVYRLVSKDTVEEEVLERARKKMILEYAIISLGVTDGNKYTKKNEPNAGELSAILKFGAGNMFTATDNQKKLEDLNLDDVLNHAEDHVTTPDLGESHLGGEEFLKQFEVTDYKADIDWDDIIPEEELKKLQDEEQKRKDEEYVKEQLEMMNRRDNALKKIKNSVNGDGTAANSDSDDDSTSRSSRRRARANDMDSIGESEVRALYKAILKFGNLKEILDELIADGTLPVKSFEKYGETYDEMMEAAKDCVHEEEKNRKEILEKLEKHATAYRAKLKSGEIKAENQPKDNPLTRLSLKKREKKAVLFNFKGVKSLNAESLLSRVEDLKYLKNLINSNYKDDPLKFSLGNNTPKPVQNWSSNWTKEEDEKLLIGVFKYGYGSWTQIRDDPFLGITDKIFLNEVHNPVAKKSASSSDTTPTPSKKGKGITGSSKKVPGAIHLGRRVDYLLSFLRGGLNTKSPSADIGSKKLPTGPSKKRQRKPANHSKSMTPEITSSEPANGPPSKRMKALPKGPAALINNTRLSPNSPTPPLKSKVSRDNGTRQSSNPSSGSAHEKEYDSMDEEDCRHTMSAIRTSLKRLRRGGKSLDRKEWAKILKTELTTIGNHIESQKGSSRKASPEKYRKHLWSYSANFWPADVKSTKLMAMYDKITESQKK

Chain of Sialic acid-binding Ig-like lectin 9 (Homo sapiens) (Q9Y336 whole entry): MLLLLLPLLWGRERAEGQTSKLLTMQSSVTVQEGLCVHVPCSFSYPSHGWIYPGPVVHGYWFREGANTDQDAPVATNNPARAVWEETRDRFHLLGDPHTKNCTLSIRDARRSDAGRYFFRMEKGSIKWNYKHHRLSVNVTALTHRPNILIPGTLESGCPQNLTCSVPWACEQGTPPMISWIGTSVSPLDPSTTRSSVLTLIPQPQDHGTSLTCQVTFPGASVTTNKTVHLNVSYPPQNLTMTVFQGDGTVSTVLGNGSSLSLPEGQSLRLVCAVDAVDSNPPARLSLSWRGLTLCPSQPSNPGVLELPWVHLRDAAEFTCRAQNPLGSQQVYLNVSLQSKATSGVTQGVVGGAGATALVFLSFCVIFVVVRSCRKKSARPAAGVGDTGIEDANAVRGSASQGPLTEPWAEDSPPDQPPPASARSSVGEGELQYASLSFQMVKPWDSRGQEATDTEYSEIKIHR
Chain of Protein translocase subunit SecA (Escherichia coli (strain K12)) (P10408 whole entry): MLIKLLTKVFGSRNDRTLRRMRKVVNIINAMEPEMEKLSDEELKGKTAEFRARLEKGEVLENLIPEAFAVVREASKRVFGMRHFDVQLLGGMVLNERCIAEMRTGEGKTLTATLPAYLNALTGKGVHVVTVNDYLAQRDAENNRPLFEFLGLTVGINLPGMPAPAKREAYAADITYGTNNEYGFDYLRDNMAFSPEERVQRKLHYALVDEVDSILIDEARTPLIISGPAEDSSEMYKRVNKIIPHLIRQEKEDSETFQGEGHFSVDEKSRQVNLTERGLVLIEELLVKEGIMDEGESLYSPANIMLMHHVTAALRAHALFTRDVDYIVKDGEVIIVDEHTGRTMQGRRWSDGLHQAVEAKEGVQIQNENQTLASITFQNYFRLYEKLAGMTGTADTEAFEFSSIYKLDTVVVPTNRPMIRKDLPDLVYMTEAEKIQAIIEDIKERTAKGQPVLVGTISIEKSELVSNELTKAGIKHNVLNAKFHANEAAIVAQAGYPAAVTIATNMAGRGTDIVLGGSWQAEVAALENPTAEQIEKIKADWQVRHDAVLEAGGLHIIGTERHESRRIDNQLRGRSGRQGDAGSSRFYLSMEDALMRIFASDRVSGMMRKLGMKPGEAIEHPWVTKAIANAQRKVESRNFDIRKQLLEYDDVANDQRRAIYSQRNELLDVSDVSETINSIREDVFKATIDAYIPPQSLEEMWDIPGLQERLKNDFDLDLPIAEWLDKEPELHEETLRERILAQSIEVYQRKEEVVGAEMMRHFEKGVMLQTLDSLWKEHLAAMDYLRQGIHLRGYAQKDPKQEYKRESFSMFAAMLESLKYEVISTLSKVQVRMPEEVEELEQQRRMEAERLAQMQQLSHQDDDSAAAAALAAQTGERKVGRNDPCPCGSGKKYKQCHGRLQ

Row | SMILES | Percent Effect [1] [%] | Percent Effect [2] [%] | Percent Effect [3] [%] | Percent Effect [4] [%] | Percent Effect (Trypanosoma cruzi) [%] | Percent Effect [5] [%] | Percent Effect [6] [%] | Percent Effect (Homo sapiens) [%] | Percent Effect [7] [%] | Percent Effect [8] [%] | Percent Effect [9] [%]
1 | CC(C)c1nn(CC(=O)N2CCCCC2)c(=O)c2c1cnn2C(C)(C)C | -2.78 | 11 | -3.21 | -1.33 | -4.31 | 0.455 | 16.5 | 17.3 | 2.15 | 12.5 | -6.96
2 | CC(O)CC(C)(C)CNC(=O)NCc1cccc(-n2cncn2)c1 (configuration not stated) | -3.57 | -2.7 | -0.791 | 7.51 | 2.64 | 4.22 | 9.53 | -9.29 | 0 | 1.24 | -0.141
3 | Cc1cc(C)cc(NC(=O)CN2CCCC(n3cncn3)C2)c1 (configuration not stated) | -3.62 | 8.11 | 1.86 | 6.56 | 8.08 | -1.66 | 1.44 | 3.59 | 2.97 | 15.8 | -2.91
4 | Cn1nc(CNC(=O)NCc2ccc(Cl)cc2)c2c1CCOC2 | -4.99 | 5.2 | 6.43 | 7.81 | 3.45 | -7.1 | -3.83 | 20.2 | 0 | -3.85 | -5.33
5 | CC(C)CCc1noc(CN2CCCN(C(=O)c3ccco3)CC2)n1 | -5.45 | -8.22 | -0.00644 | 4.33 | 2.38 | -11.2 | 3.68 | 7.02 | 3.12 | 3.7 | -3.57
6 | Cc1cccc(CN(C)Cc2nc3c(cnn3C)c(=O)[nH]2)c1 | -3.57 | 21.1 | -0.412 | -12.2 | -5.51 | -5.04 | 3.3 | -2.73 | 8.37 | 23.5 | -7.57
7 | COc1ccc(CN2C[C@@H]3COC[C@]3(COc3cccnc3)C2)cc1 | -1.95 | 0 | 3.5 | -0.202 | 3.12 | -0.417 | 4.14 | -15.2 | 0 | 6.1 | -0.593
8 | CCc1ccc(S(=O)(=O)Nc2c(C)cccc2C(=O)O)s1 | -6.89 | 5.26 | -2.41 | 7.53 | 2.71 | -2.16 | 3.64 | -1.38 | 2.46 | 6.17 | 2.56
9 | COC(=O)c1ccc(C(=O)NS(=O)(=O)c2cncc(Br)c2)cc1 | -4.86 | 0 | 0.578 | 3.83 | -2.9 | -0.952 | 15.7 | 26.4 | -0.529 | 2.44 | -0.393
10 | CCN(CCNC(=O)c1ccccc1OCCOC)C1CC1 | -1.14 | 21.5 | -0.982 | -8.11 | 0.513 | -4.52 | 17 | 14.4 | 3.12 | 17.7 | -34.3
11 | O=C(NCCCN1CCCC1=O)Nc1ccc(Br)cc1Cl | -4.26 | -4 | 3.31 | 6.15 | 3.14 | -3.7 | 7.02 | 8.83 | 0 | 2.56 | -2.19
12 | Cc1cnn(CCC(=O)N2CCOC(c3nc(C(C)(C)C)n[nH]3)C2)c1 (configuration not stated) | -3.54 | -6.94 | 7.25 | 3.02 | -3.6 | -0.883 | 5.26 | 20.6 | -1.05 | -10.3 | -1.3
13 | Cc1ccccc1CN1CCN(CC(=O)Nc2cccnc2)CC1 | -3.14 | 15.6 | -360 | -1.61 | 6.95 | 3.58 | 11.1 | 12.5 | 4.76 | 18.8 | -2.58
14 | CNC(=O)c1ccc(C2CN(C(=O)c3cncs3)CCO2)nc1 (configuration not stated) | -2.48 | 20.3 | 5.67 | 6.66 | 1.19 | -1.62 | 11.1 | -10 | 2.15 | 16.9 | -16.6
15 | COCC1CC2(CCN(C(=O)c3cccc(C)c3)CC2)CO1 (configuration not stated) | -0.162 | 5.2 | 3.05 | 6.28 | -1.68 | -1.94 | 1.74 | -8.87 | -3.17 | -3.85 | -5.05
16 | c1cnnc(N2CCCC2CNc2nc3ccccc3o2)c1 (configuration not stated) | -5.3 | 11.4 | 3.62 | 9.59 | 1.33 | 4.95 | 11.5 | 11.9 | 0 | 20.2 | -16
17 | COCC(C)(O)CNC(=O)COc1ccccc1OC (configuration not stated) | -1.78 | 2.74 | 6.7 | -4.63 | -4.31 | 2.27 | 8.52 | 1.8 | 5.38 | 7.5 | -3.71
18 | O=C(Cc1cccc(Cl)c1)N[C@@H]1CCNC[C@H]1O | -6.4 | 18.9 | -5.86 | 31.3 | 4.2 | 19.1 | 9.7 | 0.775 | 5.38 | 16.1 | -13.7
19 | CC(C)(C)c1n[nH]c(C2CN(C(=O)c3cc(Cl)c[nH]3)CCO2)n1 (configuration not stated) | -6.35 | 15.8 | 3.14 | 10.4 | 3.99 | -5.92 | 17.2 | -3.03 | 2.13 | 15.6 | -6.65
20 | COc1ccc(CN2CCn3cc(CN4CCN(C)CC4)nc3C2)cc1 | -4.41 | 8.11 | 4.53 | -5.52 | -2.83 | 4.78 | 18.4 | -7.72 | -2.16 | 5.13 | 3.23
21 | Cc1nc(C)n(CC2CCCN2CC(=O)NCc2ccco2)n1 (configuration not stated) | -0.786 | 2.74 | 1.19 | 4.18 | 0.979 | -1.36 | 13.8 | 6.45 | 1.07 | -2.5 | -3.99
22 | CO[C@H]1CN(C(=O)c2ccc3oc(C)cc3c2)CC[C@@]12CCCO2 | -0.467 | 1.35 | 11.4 | 2.79 | 0.593 | -0.696 | 5.77 | -10.3 | 0 | -1.3 | -11.8
